# Values joined by “and” are separate entries in the source; they are usually repeats but may differ in a detail not shown here. Equal values may be shown once. This is one part of the list. Results filed as inconclusive are left out. Active and inactive are the calls of the source.
# How the values were obtained:
# [1] = inhibitors of TNFa-induced NFkB p65 translocation, primary screen, imaging, HUVEC, MLSMR starter and 10KST1 sets (AID 438;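 active means inhibition above 20% together with a positive visual image hit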;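 further: compound added about 3h40 before a 20 min TNFalpha stimulation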;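 on inhibition: signal is the nuclear over cytoplasmic p65 intensity ratio per well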); conditions: HUVEC TNFa-induced p65 nuclear translocation; cell count: measured here: nuclei count (cytotoxicity indicator), at 2.08 µM unless noted; inhibition: at 2 µM, stronger effect = higher value unless noted
# [2] = inhibitors of mutant huntingtin aggregation, primary screen, imaging, exon1htt(103Q)mCFP cells, high-content imaging (AID 483;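 active means visual image review flags a hit and inhibition of aggregation exceeds 20%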;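 further: compound exposure lasted 3 days before fixation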;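 on nuclei count: percent of the per-plate median nuclei count of sample wells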); conditions: exon1htt(103Q)mCFP cell line, aggregate imaging, at 2 µM; inhibition of aggregation: stronger effect = higher value; nuclei count: measured here: cell count, toxicity
# [3] = inhibitors of E-selectin induction by TNFa, primary screen, imaging, HUVEC, immunofluorescence, MLSMR starter and 10KST1 sets (AID 487;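 active means visually confirmed hit in the image check and inhibition above 20%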;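 on inhibition: signal is fraction of cell area covered by stained E-selectin grains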;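 on nuclei count: 100% = median nuclei count of all wells on the same plate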); conditions: HUVEC TNFalpha-induced E-selectin immunofluorescence imaging, at 2 µM; inhibition: stronger effect = higher value; nuclei count: measured here: cell number, toxicity
# [4] = DUSP6 inhibitors restoring Erk phosphorylation by chemical complementation, primary imaging in DUSP6-transfected HeLa (AID 609;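 active means compounds giving at least 50% inhibition in the cell-based MKP-3 phosphatase rescue imaging test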;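 on inhibition: phospho-Erk level distribution per well compared with pooled transfected vehicle control wells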); conditions: HeLa MKP-3 transfected, phospho-Erk imaging KS statistic, at 10 µM
# [5] = molecular target: Dual specificity protein phosphatase 6 (Homo sapiens) (UniProt Q16828); test: as above; conditions: HeLa MKP-3 transfected, phospho-Erk imaging KS statistic, at 10 µM, stronger effect = higher value
# Dual specificity protein phosphatase 6 (Homo sapiens), sequence (Q16828 whole entry, looked up): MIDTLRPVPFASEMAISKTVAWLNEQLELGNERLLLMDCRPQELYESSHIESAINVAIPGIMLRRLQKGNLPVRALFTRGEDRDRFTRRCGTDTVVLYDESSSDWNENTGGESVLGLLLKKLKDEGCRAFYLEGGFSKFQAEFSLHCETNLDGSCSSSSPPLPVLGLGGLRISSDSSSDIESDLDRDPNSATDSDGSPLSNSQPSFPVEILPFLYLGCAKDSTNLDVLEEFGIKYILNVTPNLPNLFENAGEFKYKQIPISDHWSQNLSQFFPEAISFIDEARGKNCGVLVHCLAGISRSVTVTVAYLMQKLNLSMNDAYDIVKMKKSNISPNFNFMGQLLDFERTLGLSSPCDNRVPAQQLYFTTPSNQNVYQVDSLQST
# [6] = molecular target: Voltage-gated potassium channel subunit beta-2 (Rattus norvegicus) (UniProt P62483); test: KvBeta enzyme negative modulators, primary screen, biochemical, NADPH fluorescence (AID 622;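 active means fluorescence slope higher than the sample average by over 3 SD, cut at about -0.22 in these data, passing the limit was not always enough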;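 further: slope of raw intensity against log time taken from 70 to 1610 s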); conditions: recombinant KvBeta, 4-cyanobenzaldehyde reduction, at 10 µM, stronger effect = higher value
# Voltage-gated potassium channel subunit beta-2 (Rattus norvegicus), sequence (P62483 whole entry, looked up): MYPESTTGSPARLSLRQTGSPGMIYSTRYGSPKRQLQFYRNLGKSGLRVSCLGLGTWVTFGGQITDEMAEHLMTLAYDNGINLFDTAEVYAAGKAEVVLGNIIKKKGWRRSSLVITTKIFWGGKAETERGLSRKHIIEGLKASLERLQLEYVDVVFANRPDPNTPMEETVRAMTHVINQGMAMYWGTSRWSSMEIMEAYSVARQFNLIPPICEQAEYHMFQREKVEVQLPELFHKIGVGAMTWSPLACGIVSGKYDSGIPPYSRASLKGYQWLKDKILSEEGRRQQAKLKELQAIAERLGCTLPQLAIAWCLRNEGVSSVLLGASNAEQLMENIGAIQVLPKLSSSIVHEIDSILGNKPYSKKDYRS
# [7] = molecular target: Voltage-gated potassium channel subunit beta-2 (Rattus norvegicus) (UniProt P62483); test: KvBeta positive modulators, primary screen, biochemical, NADPH fluorescence (AID 623;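 active means NADPH fluorescence slope more negative than the mean of all samples by about 3 SD, 99.7% confidence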;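 further: fluorescence intensity change per second fitted from 20 to 320 s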); conditions: Recombinant KvBeta, NADPH fluorescence decrease slope, 10 min; at 10 µM; stronger effect = lower value
# [8] = molecular target: Alpha-2C adrenergic receptor (Homo sapiens) (UniProt P18825); test: modulators of alpha2C/GIRK thallium flux, primary screen, cell-based, HEK293 alpha2C/GIRK1/2 (AID 624;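 active means fluorescence slope after compound addition differing from the mean of all screened samples at 99.7% confidence, in either direction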;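 further: slope of fluorescence ratio to pre-addition baseline per second over 15 to 24 s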); conditions: thallium flux BTC fluorescence, at 10 µM, actives lie on both sides
# Alpha-2C adrenergic receptor (Homo sapiens), sequence (P18825 whole entry, looked up): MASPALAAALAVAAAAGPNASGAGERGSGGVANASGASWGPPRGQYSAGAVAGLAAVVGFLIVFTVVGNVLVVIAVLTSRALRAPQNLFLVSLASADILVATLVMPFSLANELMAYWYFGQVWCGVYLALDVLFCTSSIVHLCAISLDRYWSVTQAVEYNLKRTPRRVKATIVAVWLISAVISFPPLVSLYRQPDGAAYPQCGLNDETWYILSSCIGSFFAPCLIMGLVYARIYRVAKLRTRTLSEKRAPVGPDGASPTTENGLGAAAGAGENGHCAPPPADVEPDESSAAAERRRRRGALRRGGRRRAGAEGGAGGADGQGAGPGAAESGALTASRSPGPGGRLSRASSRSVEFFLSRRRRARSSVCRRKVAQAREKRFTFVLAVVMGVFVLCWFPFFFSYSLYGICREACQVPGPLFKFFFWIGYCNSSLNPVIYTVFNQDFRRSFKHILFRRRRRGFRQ
# [9] = molecular target: Muscarinic acetylcholine receptor M4 (Homo sapiens) (UniProt P08173); test: compounds altering M4/GIRK thallium flux, either direction, primary screen, M4 allosteric agonist project, cell-based, HEK293 M4/GIRK, BTC-AM (AID 625;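 active means fluorescence slope after compound addition differing from the mean of all tested samples at 99.7% confidence, mostly higher but some lower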;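 further: thallium influx through GIRK channels coupled to M4 in HEK293 cells with BTC-AM dye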); conditions: at 10 µM, actives lie on both sides
# Muscarinic acetylcholine receptor M4 (Homo sapiens), sequence (P08173 whole entry, looked up): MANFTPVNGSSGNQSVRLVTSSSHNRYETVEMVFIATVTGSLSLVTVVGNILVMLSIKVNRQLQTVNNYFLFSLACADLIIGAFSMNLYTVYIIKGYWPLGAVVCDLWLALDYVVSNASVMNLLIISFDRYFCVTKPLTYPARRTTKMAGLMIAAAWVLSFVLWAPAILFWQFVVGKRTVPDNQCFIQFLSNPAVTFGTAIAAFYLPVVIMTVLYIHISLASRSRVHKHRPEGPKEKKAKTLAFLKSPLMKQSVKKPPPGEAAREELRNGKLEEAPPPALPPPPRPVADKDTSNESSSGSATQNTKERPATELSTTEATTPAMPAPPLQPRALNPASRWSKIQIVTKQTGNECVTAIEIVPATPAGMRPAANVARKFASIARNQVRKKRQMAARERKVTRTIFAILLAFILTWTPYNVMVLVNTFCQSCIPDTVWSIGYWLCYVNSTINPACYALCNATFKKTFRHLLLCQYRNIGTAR
# [10] = inhibitors of larval lipid processing in zebrafish, primary screen, whole organism, PED6 fluorescence, gall bladder and intestine (AID 686;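 active means a full or partial loss of lipid-probe fluorescence in the fish gall bladder, intestine or both, judged by eye; inactive means no fluorescence loss, or compound toxic to the fish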;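 further: larvae 5 to 7 days old with five fish per well; signal comes from phospholipase A2 cleavage of quenched PED6 carried via bile; overnight exposure to compound and PED6 before scoring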); conditions: Zebrafish larvae PED6 lipid processing, fluorescence scoring
# [11] = inhibitors of Chlamydomonas gravitaxis, primary screen, whole organism, Chlamydomonas reinhardtii, WT vs cilia-less mutant, absorbance, 96-well (AID 463189); conditions: OD600 absorbance, 2 days, at 10 µM, stronger effect = higher value;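 further: 0% = wild type cc124 cells in DMSO and 100% = ciliumless bld1 mutant cells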
# [12] = inhibitors of Sendai virus-induced IRF3 signaling, primary screen, TLR/RLR signaling modifier project, cell-based, Sendai virus stimulus, luciferase, 10K MLSCN set (AID 602276;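 active means inhibition at or above 50% at 10 µM; inactive means inhibition below 50%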;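 further: firefly luciferase from ISG56 promoter only with Renilla not read in this screen; 0% = Sendai virus plus DMSO and 100% = medium plus DMSO without virus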); conditions: HEK293 RL24 IRF3 luciferase reporter, at 10 µM, stronger effect = higher value
# [13] = inhibitors of poly I:C-induced TLR3 signaling, primary screen, cell-based, poly I:C stimulus, luciferase, 10K MLSCN set (AID 602277;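 active means inhibition of the reporter signal at or above 50%; inactive means inhibition below 50%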); conditions: HEK293-TLR3 RL24 IRF3 luciferase reporter, at 10 µM, stronger effect = higher value
# [14] = molecular target: Solute carrier family 12 member 5 (Homo sapiens) (UniProt Q9H2X9); test: KCC2 modulators in sodium-free buffer, confirmation, cell-based, HEK293 KCC2, thallium flux, secondary assay (AID 1713;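 active means thallium flux slope above the same plate's solvent-only control mean plus 3 SD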); conditions: FluoZin2 fluorescence, at 10 µM, stronger effect = higher value
# Solute carrier family 12 member 5 (Homo sapiens), sequence (Q9H2X9 whole entry, looked up): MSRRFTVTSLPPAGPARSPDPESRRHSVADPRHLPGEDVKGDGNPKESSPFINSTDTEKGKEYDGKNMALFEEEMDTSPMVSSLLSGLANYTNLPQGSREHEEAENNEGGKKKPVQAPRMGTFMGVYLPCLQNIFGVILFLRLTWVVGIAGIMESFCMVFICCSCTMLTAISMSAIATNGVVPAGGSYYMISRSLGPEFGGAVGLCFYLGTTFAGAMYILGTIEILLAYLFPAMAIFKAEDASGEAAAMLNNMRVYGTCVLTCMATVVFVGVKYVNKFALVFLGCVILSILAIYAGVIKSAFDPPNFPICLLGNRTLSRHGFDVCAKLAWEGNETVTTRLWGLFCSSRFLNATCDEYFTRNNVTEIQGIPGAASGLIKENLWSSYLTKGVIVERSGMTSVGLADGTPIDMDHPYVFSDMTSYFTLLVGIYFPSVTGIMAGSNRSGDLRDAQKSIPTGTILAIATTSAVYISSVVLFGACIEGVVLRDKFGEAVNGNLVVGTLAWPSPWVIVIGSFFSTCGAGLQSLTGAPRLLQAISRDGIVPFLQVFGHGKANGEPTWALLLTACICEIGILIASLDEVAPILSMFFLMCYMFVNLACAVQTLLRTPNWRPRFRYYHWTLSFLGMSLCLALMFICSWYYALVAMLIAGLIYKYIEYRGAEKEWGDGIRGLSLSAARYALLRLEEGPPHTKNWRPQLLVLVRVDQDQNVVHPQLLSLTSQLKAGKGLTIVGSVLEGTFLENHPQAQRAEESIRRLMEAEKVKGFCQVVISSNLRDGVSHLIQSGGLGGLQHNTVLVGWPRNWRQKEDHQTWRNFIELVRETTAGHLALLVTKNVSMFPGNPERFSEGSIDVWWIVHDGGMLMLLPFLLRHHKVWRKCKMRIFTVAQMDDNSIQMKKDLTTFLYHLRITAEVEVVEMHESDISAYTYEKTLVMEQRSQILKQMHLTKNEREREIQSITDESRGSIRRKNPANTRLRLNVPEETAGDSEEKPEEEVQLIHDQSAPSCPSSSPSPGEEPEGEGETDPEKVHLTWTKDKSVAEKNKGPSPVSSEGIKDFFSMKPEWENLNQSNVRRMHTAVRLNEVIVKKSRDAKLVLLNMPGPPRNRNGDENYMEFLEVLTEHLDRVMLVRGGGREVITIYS
# [15] = PubChem AID 1714; conditions: HEK293-KCC2 + bumetanide/ouabain, thallium flux FluoZin2; at 10 µM; stronger effect = higher value;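 further: raw slope of fluorescence over initial fluorescence between 10 and 20 s after thallium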
# [16] = molecular target: Solute carrier family 12 member 5 (Homo sapiens) (UniProt Q9H2X9); test: KCC2 modulators without ouabain present, confirmation, cell-based, HEK293 KCC2, thallium flux, FluoZin2, secondary assay 2 (AID 1715;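 active means thallium flux slope more than 3 SD above or below the plate's solvent-only control mean, mostly below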;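 further: raw slope with 0.1% DMSO as baseline and bumetanide as block control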); conditions: HEK293-KCC2, thallium flux FluoZin2 fluorescence; at 10 µM; actives lie on both sides
# [17] = thallium flux modulation in parental HEK cells, confirmation, counter-screen for KCC2 modulator project, cell-based, counterscreen 1 (AID 1716;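 active means thallium flux rate significantly above the same plate's solvent-only control wells, beyond their mean plus 3 SD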); conditions: HEK293 parental cells, thallium flux FluoZin2, ouabain; at 10 µM; baseline-ratio fluorescence slope, 10–20 s after thallium
# [18] = molecular target: Solute carrier family 12 member 5 (Homo sapiens) (UniProt Q9H2X9); test: KCC2 inhibitors and activators, ouabain retest, confirmation, HEK-KCC2 cells (AID 1717;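 active means thallium flux slope beyond 3 SD from same-plate DMSO control mean in most replicates, usually higher, sometimes lower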;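 further: slope of initial-normalized fluorescence between seconds 10 and 20 after thallium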); conditions: HEK293-KCC2, thallium flux FluoZin2 fluorescence, at 10 µM, bidirectional: low = inhibitor, high = activator
# [19] = native HEK Tl+ uptake effects, second counter-screen – HEK cells, counterscreen 2, counter-screen for KCC2 modulator project, confirmation (AID 1718;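 active means thallium flux slope above the same plate's solvent-control mean plus 3 SD in both duplicate wells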;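 further: run without ouabain in cells lacking the KCC2 cotransporter; slope of fluorescence scaled to its starting value between 10 and 20 s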); conditions: HEK293 parental, thallium flux FluoZin-2 fluorescence slope; at 10 µM
# [20] = measured here: cell density z-score
# [21] = measured here: nuclear c-Myc green intensity z-score
# [22] = measured here: nuclear pErk red intensity z-score, stronger effect = higher value
compound,measurement,setting,value
Nc1ccc(C2(c3ccc(N)cc3)CN3CCC2CC3)cc1,cell count,[1],688
same,inhibition,[1],-0.7% (inactive)
same,inhibition of aggregation,[2],1.5% (inactive)
same,nuclei count,[2],104%
same,inhibition,[3],-49.8% (inactive)
same,nuclei count,[3],138%
same,z-score,[4]; [20],-0.8
same,z-score,[4]; [21],0.409
same,z-score,[4]; [22],-0.625
same,inhibition,[5],1.12% (inactive)
same,fluorescence slope,[6],-0.502 (inactive)
same,NADPH fluorescence slope,[7],-3e-05 (inactive)
same,slope,[8],0.00562 (inactive)
same,fluorescence slope,[9],0.00533 (inactive)
same,outcome,[10],inactive
same,inhibition,[11],8.44% (inactive)
same,inhibition,[12],2.43% (inactive)
same,inhibition,[13],13.5% (inactive)
CN1CCC(OC(=O)C2c3ccccc3Oc3ccccc32)CC1,cell count,[1],593
same,inhibition,[1],-3.3% (inactive)
same,inhibition of aggregation,[2],-33.4% (inactive)
same,nuclei count,[2],104%
same,inhibition,[3],-38.4% (inactive)
same,nuclei count,[3],143%
same,z-score,[4]; [20],-1.82
same,z-score,[4]; [21],0.811
same,z-score,[4]; [22],-0.439
same,inhibition,[5],-3.5% (inactive)
same,fluorescence slope,[6],-0.316 (inactive)
same,NADPH fluorescence slope,[7],1.2e-05 (inactive)
same,slope,[8],0.0042 (inactive)
same,outcome,[10],inactive
same,inhibition,[11],11.4% (inactive)
same,inhibition,[12],7.89% (inactive)
same,inhibition,[13],12.3% (inactive)
C[C@H]1OC[C@@H](C[N+](C)(C)C)O1,cell count,[1],534
same,inhibition,[1],-2.2% (inactive)
same,inhibition of aggregation,[2],21% (inactive)
same,nuclei count,[2],93.2%
same,inhibition,[3],-83.7% (inactive)
same,nuclei count,[3],112%
same,z-score,[4]; [20],0.485
same,z-score,[4]; [21],0.998
same,z-score,[4]; [22],-0.857
same,inhibition,[5],16.8% (inactive)
same,fluorescence slope,[6],-0.458 (inactive)
same,NADPH fluorescence slope,[7],-5.9e-05 (inactive)
same,slope,[8],0.0176 (active)
same,outcome,[10],inactive
same,inhibition,[11],-2.33% (inactive) and 9.97% (inactive)
same,inhibition,[12],1.89% (inactive)
same,inhibition,[13],50.9% (active)
CC1=NOC2(C)Nc3ncnn3C(c3ccccc3)C12 (stereo unspecified),cell count,[1],604
same,inhibition,[1],-11.4% (inactive)
same,inhibition of aggregation,[2],21% (inactive)
same,nuclei count,[2],85%
same,inhibition,[3],-129% (inactive)
same,nuclei count,[3],145%
same,z-score,[4]; [20],0.203
same,z-score,[4]; [21],0.546
same,z-score,[4]; [22],1.46
same,inhibition,[5],1.98% (inactive)
same,fluorescence slope,[6],-0.454 (inactive)
same,NADPH fluorescence slope,[7],-5.1e-05 (inactive)
same,slope,[8],0.00521 (inactive)
same,fluorescence slope,[9],0.00509 (inactive)
same,outcome,[10],inactive
same,inhibition,[11],2.9% (inactive)
same,inhibition,[12],-5.02% (inactive)
same,inhibition,[13],6.14% (inactive)
COc1cc(-n2c(=S)[nH]c3ccc(C)cc3c2=O)c(Cl)cc1Cl,normalised thallium flux (F/F0 slope),[14],0.0155 (active)
same,normalized thallium flux,[15],0.0563 (active)
same,normalized thallium flux,[16],0.0344 (inactive)
same,thallium flux rate (normalised fluorescence),[17],0.0674 (active)
same,"raw Tl+ flux slope (below DMSO = inhibition, above = activation)",[18],0.0437 (active)
same,thallium flux slope,[19],0.0196 (active)

# From PubChem BioAssay
